Assay results from PubChem BioAssay (Tox21).
Calls of active or inactive are those of the source. Calls come from the whole dose curve; as a rule, active = well fitted curve in the direction sought with a large enough effect in the repeat runs; inconclusive = weak or mixed curves; inactive = flat fitted curve, though single readings scatter.

Columns and labels:
[1] = qHTS assay to test for compound auto fluorescence at 535 nm (green) in HEK293 cells (AID 720680); details: green autofluorescence 485/535 nm; series mostly up to 91.3 µM
[2] = qHTS assay to test for compound auto fluorescence at 460 nm (blue) in HEK293 cell free culture (AID 720681); details: cell-free medium, autofluorescence 405/460 nm (blue); series mostly up to 91.3 µM
In short: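 Compounds were added to cell-free DMEM with 10% FBS and fluorescence read directly. The blue channel used 405 nm excitation and 460 nm emission, with triamterene as the reference fluorophore.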

[3] = qHTS assay to test for compound auto fluorescence at 535 nm (green) in HEK293 cell free culture (AID 720682); details: cell-free medium, green autofluorescence 485/535 nm, stronger effect = higher value; series mostly up to 91.3 µM
In short: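 Steps: dispense DMEM/10% FBS into empty wells; pin in compound or DMSO; measure fluorescence at 485/535 nm. Values are fluorescein equivalents.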

[4] = qHTS assay to test for compound auto fluorescence at 590 nm (red) in HEK293 cell free culture (AID 720683); details: cell-free medium autofluorescence, Ex540/Em590 red; series mostly up to 91.3 µM
In short: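 Cell-free wells of DMEM with 10% FBS received compound, and intrinsic fluorescence was read at excitation/emission 540/590 nm. Values expressed as equivalence to Rose Bengal sodium.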

[5] = qHTS assay to test for compound auto fluorescence at 590 nm (red) in HepG2 cell free culture (AID 720684); details: cell-free medium autofluorescence, red 540/590 nm; series mostly up to 91.3 µM
In short: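 Auto fluorescence equivalency versus Rose Bengal sodium, red channel Ex/Em 540/590 nm; compounds in cell-free MEM/10% FBS; DMSO vehicle control.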

[6] = qHTS assay to test for compound auto fluorescence at 460 nm (blue) in HepG2 cell free culture (AID 720685); details: Cell-free culture medium, blue autofluorescence 405/460 nm; series mostly up to 91.3 µM
In short: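 Cell-free plates of MEM plus 10% FBS received 23 nL compound or DMSO vehicle; blue-channel (405/460 nm) intensity scored against triamterene as reference fluorophore.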

[7] = qHTS assay to test for compound auto fluorescence at 535 nm (green) in HepG2 cell free culture (AID 720686); details: Cell-free medium, green autofluorescence 485/535 nm; series mostly up to 91.3 µM
[8] = qHTS assay to test for compound auto fluorescence at 460 nm (blue) in HepG2 cells (AID 720687); details: autofluorescence 405/460 nm, 1 h; series mostly up to 91.3 µM
In short: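 HepG2 cells in MEM with 10% FBS, attached overnight at 37 C, were exposed to compound or DMSO for 1 hr at 37 C, 5% CO2. Blue fluorescence was read at 405/460 nm, with triamterene as reference fluorophore.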
% is set by controls: 0 for no effect and ±100 for the full control effect.

CCCCCOC(=O)CCC
inactive: outcome [1] | outcome [2] | outcome [3] | outcome [4] | outcome [5] | outcome [6] | outcome [7] | outcome [8]

CC(COC(C)(C)C)OCCCO (stereo not drawn)
inactive: outcome [1] | outcome [2] | outcome [3] | outcome [4] | outcome [5] | outcome [6] | outcome [7] | outcome [8]

COCCOC(=O)C1=C(C)NC(C)=C(C(=O)OC(C)C)C1c1cccc([N+](=O)[O-])c1 (stereo not drawn)
inactive: outcome [1] | outcome [2] | outcome [3] | outcome [4] | outcome [5] | outcome [6] | outcome [7] | outcome [8]

CC(CO)c1ccccc1 (stereo not drawn)
inactive: outcome [1] | outcome [2] | outcome [3] | outcome [4] | outcome [5] | outcome [6] | outcome [7] | outcome [8]

CC(C)C(=O)OCCc1ccccc1
inactive: outcome [1] | outcome [2] | outcome [3] | outcome [4] | outcome [5] | outcome [6] | outcome [7] | outcome [8]

NC(CO)C(=O)NNCc1ccc(O)c(O)c1O (stereo not drawn)
inactive: outcome [1] | outcome [2] | outcome [3] | outcome [4] | outcome [5] | outcome [6] | outcome [7] | outcome [8]

CC1(CO)CN(c2ccccc2)NC1=O (stereo not drawn)
inactive: outcome [1] | outcome [2] | outcome [3] | outcome [4] | outcome [5] | outcome [6] | outcome [7] | outcome [8]

CCC(CC)CO
inactive: outcome [1] | outcome [2] | outcome [3] | outcome [4] | outcome [5] | outcome [6] | outcome [7] | outcome [8]

C=C1CC/C=C(\C)CC[C@@H]2[C@@H]1CC2(C)C
inactive: outcome [1] | outcome [2] | outcome [3] | outcome [4] | outcome [5] | outcome [6] | outcome [7] | outcome [8]

CCCC/C=C/C=C\C=O
inactive: outcome [1] | outcome [2] | outcome [3] | outcome [4] | outcome [5] | outcome [6] | outcome [7] | outcome [8]

COc1ccc(OC)c(Cl)c1
inactive: outcome [1] | outcome [2] | outcome [3] | outcome [4] | outcome [5] | outcome [6] | outcome [7] | outcome [8]

NCCS
inactive: outcome [1] | outcome [2] | outcome [3] | outcome [4] | outcome [5] | outcome [6] | outcome [7] | outcome [8]

COCCOCCOCCOCCO
inactive: outcome [1] | outcome [2] | outcome [3] | outcome [4] | outcome [5] | outcome [6] | outcome [7] | outcome [8]

c1ccc2c(c1)ccc1c3ccccc3ccc21
inactive: outcome [1] | outcome [2] | outcome [3] | outcome [4] | outcome [5] | outcome [6] | outcome [7] | outcome [8]

O=C(NCCc1c[nH]c2ccccc12)c1cccnc1
inactive: outcome [1] | outcome [2] | outcome [3] | outcome [4] | outcome [5] | outcome [6] | outcome [7] | outcome [8]

O=C(/N=N/C(=O)OCc1ccccc1)OCc1ccccc1
inactive: outcome [1] | outcome [2] | outcome [3] | outcome [4] | outcome [5] | outcome [6] | outcome [7] | outcome [8]

COc1ccc(Br)c(C)c1
inactive: outcome [1] | outcome [2] | outcome [3] | outcome [4] | outcome [5] | outcome [6] | outcome [7] | outcome [8]

N#Cc1ccc(C(=O)O)cc1
inactive: outcome [1] | outcome [2] | outcome [3] | outcome [4] | outcome [5] | outcome [6] | outcome [7] | outcome [8]

CC(C)CCCC(C)(C)O
inactive: outcome [1] | outcome [2] | outcome [3] | outcome [4] | outcome [5] | outcome [6] | outcome [7] | outcome [8]

CC(N)C(=O)OC(C)(C)Cc1ccc(Cl)cc1 (stereo not drawn)
inactive: outcome [1] | outcome [2] | outcome [3] | outcome [4] | outcome [5] | outcome [6] | outcome [7] | outcome [8]

CC(=O)NCCCCCC(=O)O
inactive: outcome [1] | outcome [2] | outcome [3] | outcome [4] | outcome [5] | outcome [6] | outcome [7] | outcome [8]

CCCCCCCCCCCCCC
inactive: outcome [1] | outcome [2] | outcome [3] | outcome [4] | outcome [5] | outcome [6] | outcome [7] | outcome [8]

CC/C=C\CC1=C(C)CCC1=O
inactive: outcome [1] | outcome [2] | outcome [3] | outcome [4] | outcome [5] | outcome [6] | outcome [7] | outcome [8]

COC(=O)c1ccccc1C(=O)c1ccc(OCCN2CCCCC2)cc1
inactive: outcome [1] | outcome [2] | outcome [3] | outcome [4] | outcome [5] | outcome [6] | outcome [7] | outcome [8]

COc1nccnc1NS(=O)(=O)c1ccc(N)cc1
inactive: outcome [1] | outcome [2] | outcome [3] | outcome [4] | outcome [5] | outcome [6] | outcome [7] | outcome [8]

COC(=O)C1CC(=O)C(C(=O)OC)CC1=O (stereo not drawn)
inactive: fluorescence, % of fluorescein [1] -0.0599% [at 3.72 µM] | fluorescence, % of fluorescent control [2] 1.67% [at 3.72 µM] | activity change [3] -0.0001% [at 3.72 µM] | fluorescence, % of fluorescent control [4] 0.0034% [at 3.72 µM] | fluorescence, % of Rose Bengal [5] 0.258% [at 3.72 µM] | fluorescence, % of fluorescent control [6] 2.39% [at 3.72 µM] | fluorescence, % of fluorescein control [7] -0.0181% [at 3.72 µM] | fluorescence, % of fluorescent control [8] 1.56% [at 3.72 µM]
